# Data taken from PubChem BioAssay (EPA / NIEHS).
# Inconclusive results are not listed. The source made the active and inactive calls. Rule for the calls, unless noted: active = hit-call score of the fitted dose curve at least 0.9, where 1 is the maximum; inactive = score below 0.9.
# Legend:
# [1] = target: Aryl hydrocarbon receptor (Homo sapiens) (UniProt P35869); assay: ATG_Ahr_CIS: Attagene CIS-FACTORIAL HepG2 Assay for human Aryl Hydrocarbon Receptor (Ahr) (AID 2282930); settings: HepG2 AhR cis-factorial reporter transcription; actives raise or lower the signal
# Sequence of Aryl hydrocarbon receptor (Homo sapiens) (P35869 whole entry, looked up): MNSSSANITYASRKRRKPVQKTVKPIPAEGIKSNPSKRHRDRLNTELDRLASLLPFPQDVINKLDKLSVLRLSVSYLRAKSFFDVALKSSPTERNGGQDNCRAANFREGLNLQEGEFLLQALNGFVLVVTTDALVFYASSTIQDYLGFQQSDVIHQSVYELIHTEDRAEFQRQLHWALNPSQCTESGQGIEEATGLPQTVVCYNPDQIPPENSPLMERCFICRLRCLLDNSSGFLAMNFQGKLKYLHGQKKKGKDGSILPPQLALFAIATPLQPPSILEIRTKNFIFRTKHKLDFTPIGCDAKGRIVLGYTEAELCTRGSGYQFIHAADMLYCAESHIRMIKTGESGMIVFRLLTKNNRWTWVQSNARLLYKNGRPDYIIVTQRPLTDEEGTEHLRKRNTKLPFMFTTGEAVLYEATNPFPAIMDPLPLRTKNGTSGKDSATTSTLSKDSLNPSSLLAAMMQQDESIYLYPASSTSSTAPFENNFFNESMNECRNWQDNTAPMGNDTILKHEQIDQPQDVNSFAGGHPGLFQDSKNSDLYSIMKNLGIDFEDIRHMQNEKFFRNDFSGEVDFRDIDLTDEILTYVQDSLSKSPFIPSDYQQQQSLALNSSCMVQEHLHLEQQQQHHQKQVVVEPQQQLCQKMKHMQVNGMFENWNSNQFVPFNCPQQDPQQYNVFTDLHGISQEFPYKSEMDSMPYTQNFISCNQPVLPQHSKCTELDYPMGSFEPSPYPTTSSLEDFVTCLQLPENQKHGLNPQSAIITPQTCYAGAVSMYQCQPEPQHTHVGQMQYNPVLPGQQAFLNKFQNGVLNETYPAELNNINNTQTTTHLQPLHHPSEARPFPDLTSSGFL
# How it was run: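 Values derive from bidirectional fitting against DMSO negative control. Underlying signal: cis-element reporter mRNA in transiently transfected HepG2, harvested 24 h post-dose and measured by RT-PCR plus capillary electrophoresis.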
# [2] = target: Transcription factor E2F1 (Homo sapiens) (UniProt Q01094); assay: ATG_E2F_CIS: Attagene CIS-FACTORIAL HepG2 Assay for human E2F Transcription Factor 1 (AID 2282935); settings: HepG2 Attagene cis-reporter, E2F reporter RNA transcripts; actives raise or lower the signal
# Sequence of Transcription factor E2F1 (Homo sapiens) (Q01094 whole entry, looked up): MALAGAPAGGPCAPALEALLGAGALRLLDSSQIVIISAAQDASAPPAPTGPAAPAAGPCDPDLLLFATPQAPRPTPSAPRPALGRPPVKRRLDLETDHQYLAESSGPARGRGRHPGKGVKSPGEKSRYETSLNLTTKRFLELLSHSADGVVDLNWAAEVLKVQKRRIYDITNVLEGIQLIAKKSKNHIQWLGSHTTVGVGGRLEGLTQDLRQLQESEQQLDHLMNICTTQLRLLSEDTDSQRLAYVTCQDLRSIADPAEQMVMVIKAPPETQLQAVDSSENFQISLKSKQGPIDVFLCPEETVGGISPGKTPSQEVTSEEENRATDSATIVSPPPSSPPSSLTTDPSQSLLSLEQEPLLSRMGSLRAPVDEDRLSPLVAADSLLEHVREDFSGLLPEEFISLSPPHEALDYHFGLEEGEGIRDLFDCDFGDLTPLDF
# How it was run: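 First, HepG2 cells were transfected with reporter transcription units. Next, they were dosed for 24 h. Then RNA was isolated, converted to cDNA, PCR-amplified, FAM-labeled, HpaI-digested and analyzed by capillary electrophoresis.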
# [3] = ATG_M_61_CIS: Attagene CIS-FACTORIAL HepG2 Assay for M61 Transcription Factor (Internal Marker) (AID 2282937); settings: HepG2 Attagene CIS-FACTORIAL M61 internal marker reporter; actives raise or lower the signal
# How it was run: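 HepG2 cells transiently transfected with cis-element-driven multiple reporter transcription units, dosed for 24 h. Reporter mRNA measured by RT-PCR, 6-FAM primer-extension labelling, HpaI digestion and capillary electrophoresis; bidirectional fit versus DMSO baseline.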
# [4] = ATG_GLI_CIS: Attagene CIS-FACTORIAL HepG2 Assay for human Zinc Finger Protein GLI1 (AID 2282945); settings: HepG2, Attagene cis-factorial reporter mRNA, GLI element; actives raise or lower the signal
# How it was run: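 HepG2 cells transiently transfected with cis-promoter multiplexed reporter units report endogenous transcription factor activity. After 24 h chemical exposure, reporter mRNA was quantified by RT-PCR, 6-FAM labelling, HpaI digestion and capillary electrophoresis, with bidirectional fitting against DMSO.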
# [5] = ATG_PXRE_CIS: Attagene CIS-FACTORIAL HepG2 Assay for human Pregnane X Receptor Element (PXRE) (AID 2282957); settings: HepG2 Attagene CIS-FACTORIAL PXRE reporter, mRNA; actives raise or lower the signal
# How it was run: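 Using HepG2 transfected with multiple reporter transcription units, endogenous factor-driven transcription was scored as reporter mRNA after 24 h exposure.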
# [6] = ATG_PPRE_CIS: Attagene CIS-FACTORIAL HepG2 Assay for human Peroxisome Proliferator-activated Response Element (PPRE) (AID 2282958); settings: HepG2 PPRE cis-element reporter, Attagene transcription factor profiling; actives raise or lower the signal
# How it was run: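 HepG2 cells transiently transfected with multiplexed cis-element reporter units measure endogenous transcription factor activity. After 24 h compound exposure, reporter mRNA is quantified by RT-PCR, 6-FAM labeling, HpaI digestion and capillary electrophoresis; bidirectional fits are made against DMSO baseline.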
# [7] = ATG_SREBP_CIS: Attagene CIS-FACTORIAL HepG2 Assay for human Sterol Regulatory Element Binding (SREBP) (AID 2282962); settings: HepG2 Attagene cis-factorial SREBP reporter, mRNA; actives raise or lower the signal
# How it was run: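 Endogenous factor activity is measured in HepG2 through multiplexed reporter units under cis-element control. Following a 24 h incubation, reporter transcripts are reverse-transcribed, PCR-amplified and sized by capillary electrophoresis; activity is fitted in both directions relative to DMSO.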
# [8] = ATG_Oct_MLP_CIS: Attagene CIS-FACTORIAL HepG2 Assay for human Octamer-Binding Transcription Factor (Oct) (AID 2282993); settings: HepG2 Attagene cis-factorial Oct reporter, mRNA; actives raise or lower the signal
# How it was run: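 Read-out: reporter mRNA via RT-PCR plus capillary electrophoresis of 6-FAM-labelled fragments. Transiently transfected HepG2, 24 h exposure, endogenous TF activity on cis elements. Gain or loss of signal fitted relative to DMSO.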
# [9] = target: human Peroxisome Proliferator-activated Receptor alpha (PPARa), PPARA (gene 5465) (UniProt Q07869); assay: ATG_PPARa_TRANS: Attagene TRANS-FACTORIAL HepG2 Assay for human Peroxisome Proliferator-activated Receptor alpha (PPARa) (AID 2283001; active = hit-call score of the fitted dose curve at least 0.9, where 1 is the maximum)
# Sequence of human Peroxisome Proliferator-activated Receptor alpha (PPARa), PPARA (gene 5465) (Q07869 whole entry, looked up): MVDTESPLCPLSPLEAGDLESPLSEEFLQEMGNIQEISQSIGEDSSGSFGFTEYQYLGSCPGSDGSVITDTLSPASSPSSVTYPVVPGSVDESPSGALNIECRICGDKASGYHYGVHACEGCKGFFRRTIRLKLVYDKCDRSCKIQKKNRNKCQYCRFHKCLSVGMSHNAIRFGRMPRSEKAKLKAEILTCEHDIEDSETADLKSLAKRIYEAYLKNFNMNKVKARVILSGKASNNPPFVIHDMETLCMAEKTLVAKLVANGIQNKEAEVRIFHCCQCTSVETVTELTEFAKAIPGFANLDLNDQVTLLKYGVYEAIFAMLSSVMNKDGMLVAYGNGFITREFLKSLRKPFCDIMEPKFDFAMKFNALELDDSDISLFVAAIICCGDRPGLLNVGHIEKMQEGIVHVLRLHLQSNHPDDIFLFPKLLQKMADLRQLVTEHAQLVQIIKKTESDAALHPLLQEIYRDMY
# How it was run: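 Cells (HepG2) are transfected with multiple reporter transcription units, exposed to chemical for 24 h, then total RNA is reverse-transcribed and amplified. Labelled products are quantified by capillary electrophoresis; induction is referenced to DMSO.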
# [10] = target: Peroxisome proliferator-activated receptor gamma (Homo sapiens) (UniProt P37231); assay: ATG_PPARg_TRANS: Attagene TRANS-FACTORIAL HepG2 Assay for human Peroxisome Proliferator-activated Receptor-gamma (PPARg) (AID 2283007; active = hit-call score of the fitted dose curve at least 0.9, where 1 is the maximum)
# Sequence of Peroxisome proliferator-activated receptor gamma (Homo sapiens) (P37231 whole entry, looked up, the tested form may be a part): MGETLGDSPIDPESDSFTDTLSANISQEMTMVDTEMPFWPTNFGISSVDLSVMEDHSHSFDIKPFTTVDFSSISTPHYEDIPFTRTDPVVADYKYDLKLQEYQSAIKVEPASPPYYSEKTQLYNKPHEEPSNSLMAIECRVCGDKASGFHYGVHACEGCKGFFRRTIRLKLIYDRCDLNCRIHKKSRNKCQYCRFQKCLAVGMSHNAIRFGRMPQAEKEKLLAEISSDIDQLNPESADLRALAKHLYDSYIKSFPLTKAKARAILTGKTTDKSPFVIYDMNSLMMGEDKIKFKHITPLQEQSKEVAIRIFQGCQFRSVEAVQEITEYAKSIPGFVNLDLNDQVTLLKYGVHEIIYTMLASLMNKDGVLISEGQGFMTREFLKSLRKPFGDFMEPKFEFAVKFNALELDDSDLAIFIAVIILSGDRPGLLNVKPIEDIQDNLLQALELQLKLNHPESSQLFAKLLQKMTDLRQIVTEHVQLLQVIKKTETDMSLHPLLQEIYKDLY
# How it was run: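 HepG2 cells transiently transfected with multiplexed GAL4-UAS reporter units and exogenous chimeric NR-Gal4 proteins; reporter mRNA quantified after 24 h compound exposure by RT-PCR, fluorescent labelling, HpaI digestion and capillary electrophoresis; gain-of-signal fitted versus DMSO baseline.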
# [11] = target: human Thyroid Receptor alpha (THRa1), THRA (gene 7067) (UniProt P10827); assay: ATG_THRa1_TRANS: Attagene TRANS-FACTORIAL HepG2 Assay for human Thyroid Receptor alpha (THRa1) (AID 2283014; active = hit-call score of the fitted dose curve at least 0.9, where 1 is the maximum)
# Sequence of human Thyroid Receptor alpha (THRa1), THRA (gene 7067) (P10827 whole entry, looked up, the tested form may be a part): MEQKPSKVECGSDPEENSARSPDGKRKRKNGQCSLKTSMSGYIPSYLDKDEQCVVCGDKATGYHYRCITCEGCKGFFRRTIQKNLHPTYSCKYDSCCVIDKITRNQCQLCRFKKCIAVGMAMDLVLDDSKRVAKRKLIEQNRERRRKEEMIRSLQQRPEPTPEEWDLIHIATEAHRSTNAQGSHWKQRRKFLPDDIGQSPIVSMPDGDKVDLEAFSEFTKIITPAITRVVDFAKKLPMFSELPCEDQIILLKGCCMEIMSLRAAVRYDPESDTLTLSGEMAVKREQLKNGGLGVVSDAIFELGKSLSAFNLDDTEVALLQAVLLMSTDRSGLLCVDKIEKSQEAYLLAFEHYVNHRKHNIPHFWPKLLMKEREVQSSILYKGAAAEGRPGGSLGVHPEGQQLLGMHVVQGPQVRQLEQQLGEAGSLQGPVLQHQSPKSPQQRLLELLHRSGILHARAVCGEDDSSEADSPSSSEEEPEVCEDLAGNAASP
# How it was run: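 Reporter transcript induction, read by capillary electrophoresis of 6-FAM-labelled RT-PCR products, reflects activity of a transfected THRa1-Gal4 fusion in HepG2 liver cells. Cells were dosed for 24 h; activity was fitted in the positive direction against DMSO.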
# [12] = target: Cellular tumor antigen p53 (Homo sapiens) (UniProt P04637); assay: TOX21_p53_BLA_p2_ratio: Tox21 HCT-116 p53 Agonism Beta-lactamase Assay, Ratio, Phase 2 (AID 2283592; active = hit-call score of the fitted dose curve at least 0.9, where 1 is the maximum)
# Sequence of Cellular tumor antigen p53 (Homo sapiens) (P04637 whole entry, looked up): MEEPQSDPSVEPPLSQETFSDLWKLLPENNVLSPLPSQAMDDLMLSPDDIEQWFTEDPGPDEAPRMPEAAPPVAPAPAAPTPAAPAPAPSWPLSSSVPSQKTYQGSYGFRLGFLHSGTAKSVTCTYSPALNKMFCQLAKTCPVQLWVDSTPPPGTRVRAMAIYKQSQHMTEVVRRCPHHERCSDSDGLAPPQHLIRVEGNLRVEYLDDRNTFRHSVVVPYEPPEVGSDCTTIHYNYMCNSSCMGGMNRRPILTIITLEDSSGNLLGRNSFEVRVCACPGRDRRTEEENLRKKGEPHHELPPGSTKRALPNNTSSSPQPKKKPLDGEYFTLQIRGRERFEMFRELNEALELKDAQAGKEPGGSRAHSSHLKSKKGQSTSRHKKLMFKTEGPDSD
# How it was run: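 Plated HCT116 p53-bla cells (4000/well) received compound after 5 h, then 16 h at 37C/5% CO2. CCF4-AM added, 2 h RT. Ratio of 460 to 530 nm emission taken as the p53 reporter signal.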
# [13] = target: Cellular tumor antigen p53 (Homo sapiens) (UniProt P04637); assay: TOX21_p53_BLA_p3_ratio: Tox21 HCT-116 p53 Agonism Beta-lactamase Assay, Ratio, Phase 3 (AID 2283596; active = hit-call score of the fitted dose curve at least 0.9, where 1 is the maximum)
# How it was run: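 Cells were seeded at 4000/well, rested 5 h at 37C, then dosed with DMSO compound solutions (217-fold dilution) for 16 h. CCF4-AM substrate was loaded for 2 h at room temperature, and the 460/530 nm emission ratio was fitted for gain of signal versus DMSO.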
# [14] = target: Cellular tumor antigen p53 (Homo sapiens) (UniProt P04637); assay: TOX21_p53_BLA_p5_ratio: Tox21 HCT-116 p53 Agonism Beta-lactamase Assay, Ratio, Phase 5 (AID 2283599; active = hit-call score of the fitted dose curve at least 0.9, where 1 is the maximum)
# How it was run: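 HCT-116 cells carrying a p53-inducible beta-lactamase reporter were seeded at 4000 cells/well and dosed after 5 h with compound in DMSO (217-fold dilution). After 16 h at 37C, CCF4-AM substrate was added for 2 h, and the 460/530 nm emission ratio was scored as gain-of-signal versus DMSO.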
# [15] = TOX21_p53_BLA_p5_viability: Viability Assessment in the Tox21 HCT-116 p53 Agonism Beta-lactamase Assay, Phase 5 (AID 2283600; active = hit-call score of the fitted dose curve at least 0.9, where 1 is the maximum)
# How it was run: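 Workflow: seed 4000 cells per well, wait 5 h, add compounds (DMSO, 217-fold dilution), incubate 16 h, load CCF4-AM 2 h, add CellTiter-Glo, read luminescence after 30 min.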
# [16] = target: Cellular tumor antigen p53 (Homo sapiens) (UniProt P04637); assay: TOX21_p53_BLA_p4_ratio: Tox21 HCT-116 p53 Agonism Beta-lactamase Assay, Ratio, Phase 4 (AID 2283601; active = hit-call score of the fitted dose curve at least 0.9, where 1 is the maximum)
# How it was run: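 HCT116 cells carrying an inducible beta-lactamase reporter were plated at 4000 cells/well, rested 5 h, then exposed to compounds in DMSO (217-fold dilution) for 16 h at 37C. CCF4-AM substrate was loaded 2 h at room temperature; 460/530 nm emission ratio scored gain-of-signal versus DMSO.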
# [17] = ATG_PBREM_CIS: Attagene CIS-FACTORIAL HepG2 Assay for human Phenobarbital-responsive Enhancer Module (PBREM) (AID 2282955); settings: HepG2 PBREM cis-reporter, Attagene multiplexed transcription; actives raise or lower the signal
# How it was run: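 HepG2 cells transiently transfected with multiple cis-regulated reporter transcription units; endogenous factor activity at the PBREM element measured as reporter mRNA 24 h after dosing, via RT-PCR and capillary electrophoresis of fluorescent fragments; bidirectional fitting versus DMSO.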
# [18] = ATG_AP_2_CIS: Attagene CIS-FACTORIAL HepG2 Assay for human Activator Protein 2 (AP-2) (AID 2282932); settings: HepG2 AP-2 cis-reporter, Attagene transcription factor profiling; actives raise or lower the signal
# How it was run: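 Cells (HepG2) transfected with promoter-driven reporter constructs, treated 24 h. Total RNA reverse-transcribed, reporter cDNA PCR-amplified, FAM-labelled by primer extension, digested, resolved by capillary electrophoresis. Activity fitted both directions versus DMSO.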
# [19] = ACEA_ER_AUC_viability: ACEA Biosciences xCELLigence Real-Time Cell Analysis on Estrogen Receptor Agonism for Viability (AID 2283782; active = hit-call score of the fitted dose curve at least 0.9, where 1 is the maximum;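 note: hit means loss of impedance signal meaning reduced cell growth or viability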)
# How it was run: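 Continuous-exposure impedance cell analysis uses T-47D cells in charcoal-stripped serum, eight 1:4 dilutions topping at 100 uM final, biological duplicate. Area under the growth curve at 80 h is fitted against DMSO baseline.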
# [20] = target: Retinoic acid receptor RXR-alpha (Homo sapiens) (UniProt P19793); assay: ATG_RXRa_TRANS: Attagene TRANS-FACTORIAL HepG2 Assay for human Retinoid X Receptor alpha (RXRa) (AID 2283012; active = hit-call score of the fitted dose curve at least 0.9, where 1 is the maximum)
# Sequence of Retinoic acid receptor RXR-alpha (Homo sapiens) (P19793 whole entry, looked up, the tested form may be a part): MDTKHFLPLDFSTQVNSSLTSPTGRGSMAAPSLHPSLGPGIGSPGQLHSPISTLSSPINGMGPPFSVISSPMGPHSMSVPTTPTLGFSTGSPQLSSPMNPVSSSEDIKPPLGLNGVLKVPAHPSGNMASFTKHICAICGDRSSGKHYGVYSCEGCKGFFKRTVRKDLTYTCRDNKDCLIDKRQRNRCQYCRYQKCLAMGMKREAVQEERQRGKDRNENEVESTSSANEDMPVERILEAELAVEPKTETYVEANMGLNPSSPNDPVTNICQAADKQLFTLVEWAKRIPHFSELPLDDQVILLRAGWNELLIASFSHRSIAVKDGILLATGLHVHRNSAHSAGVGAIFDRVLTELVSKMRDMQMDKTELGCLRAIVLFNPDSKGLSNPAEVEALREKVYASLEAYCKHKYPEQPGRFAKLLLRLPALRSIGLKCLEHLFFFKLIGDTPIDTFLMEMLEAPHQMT
# How it was run: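 Measures exogenous chimeric NR-GAL4 activity in transfected HepG2 liver cells after 24 h of dosing. Induced reporter mRNA was detected by RT-PCR with capillary electrophoresis, and gain of signal was analysed against DMSO.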
structure (smiles),measurement,setting,value
CCOC(=O)NC(=S)Nc1ccccc1NC(=S)NC(=O)OCC,outcome,[1],inactive
same,outcome,[2],inactive
same,outcome,[3],inactive
same,outcome,[4],inactive
same,AC50,[5],1.68 µM (active)
same,outcome,[6],inactive
same,outcome,[7],inactive
same,outcome,[8],inactive
same,outcome,[9],inactive
same,outcome,[10],inactive
same,outcome,[11],inactive
same,AC50,[12],59.6 µM (active)
same,AC50,[13],85.4 µM (active)
same,AC50,[14],77.3 µM (active)
same,outcome,[15],inactive
same,AC50,[16],64 µM (active)
CCCCOC(=O)CCC(=O)OCCCC,outcome,[1],inactive
same,outcome,[3],inactive
same,outcome,[17],inactive
same,outcome,[5],inactive
same,outcome,[6],inactive
same,outcome,[7],inactive
same,outcome,[8],inactive
same,outcome,[9],inactive
same,outcome,[11],inactive
same,outcome,[14],inactive
same,outcome,[16],inactive
COc1cc(OC)nc(Oc2cccc(Oc3nc(OC)cc(OC)n3)c2C(=O)O)n1,AC50,[1],57.5 µM (active)
same,outcome,[18],inactive
same,outcome,[2],inactive
same,outcome,[3],inactive
same,outcome,[17],inactive
same,AC50,[5],56 µM (active)
same,outcome,[6],inactive
same,outcome,[9],inactive
same,outcome,[10],inactive
same,outcome,[12],inactive
same,outcome,[13],inactive
same,outcome,[14],inactive
same,outcome,[15],inactive
same,outcome,[19],inactive
CC(C)COP(=O)(OCC(C)C)OCC(C)C,AC50,[1],73.3 µM (active)
same,outcome,[18],inactive
same,outcome,[2],inactive
same,AC50,[5],2.21 µM (active)
same,AC50,[6],128 µM (active)
same,outcome,[7],inactive
same,outcome,[8],inactive
same,AC50,[10],49.8 µM (active)
same,outcome,[11],inactive
same,outcome,[13],inactive
same,outcome,[14],inactive
same,outcome,[16],inactive
Cc1cc(C)c(C2=C(OC(=O)CC(C)(C)C)C3(CCCC3)OC2=O)c(C)c1,outcome,[1],inactive
same,outcome,[2],inactive
same,AC50,[4],163 µM (active)
same,outcome,[17],inactive
same,AC50,[5],7.83 µM (active)
same,outcome,[6],inactive
same,AC50,[7],166 µM (active)
same,AC50,[8],128 µM (active)
same,AC50,[10],4.68 µM (active)
same,outcome,[19],inactive
CC(C)(C)C(O)C(Oc1ccc(-c2ccccc2)cc1)n1cncn1 (stereo not drawn),outcome,[1],inactive
same,outcome,[4],inactive
same,outcome,[17],inactive
same,AC50,[5],1.29 µM (active)
same,outcome,[6],inactive
same,outcome,[8],inactive
same,AC50,[10],14.3 µM (active)
same,outcome,[20],inactive
CC(C)(C)C(=O)CCl,outcome,[2],inactive
same,outcome,[3],inactive
same,outcome,[4],inactive
same,outcome,[5],inactive
same,outcome,[6],inactive
same,outcome,[7],inactive
same,outcome,[8],inactive
same,outcome,[9],inactive
same,AC50,[10],25.7 µM (active)
same,outcome,[20],inactive
same,outcome,[12],inactive
same,outcome,[13],inactive
same,outcome,[14],inactive
same,outcome,[15],inactive
same,outcome,[16],inactive
same,outcome,[19],inactive
NNc1ccccc1,outcome,[18],inactive
same,outcome,[2],inactive
same,outcome,[3],inactive
same,outcome,[17],inactive
same,AC50,[5],38.9 µM (active)
same,outcome,[7],inactive
same,outcome,[9],inactive
same,AC50,[10],29.2 µM (active)
same,outcome,[20],inactive
same,outcome,[11],inactive
same,outcome,[19],inactive
